From PubChem BioAssay AID463173 (ICCB-Longwood Screening Facility, Harvard Medical School, 2010)
Out of some 52,000 compounds screened, about 4,300 (8.3%) were called active. Rule as the data show it: active = survival mostly below about 52% (no sharp cut-off); inactive = mostly above about 56%. What follows is part of a selection rich in actives, with near analogues and random picks from the rest.

These compounds were tested on DeltatarO mutant (assay: S. aureus survival, RN4220 and DeltatarO strains – OD600, teichoic acid synthesis inhibitors, primary screen (AID 463173)). Details: S. aureus RN4220 wild type/DeltatarO growth, OD600, 18 h, hits give low values, screened at 18.75 µg/mL (by protocol).
For `CCOc1ccc(-c2cc(NC(=O)Nc3ccccc3Cl)c(C(=O)OC)s2)cc1`, the survival was 56% (inactive).
`CC1CCN(CCCNC(=O)c2cc(Sc3ccc(F)cc3)nc3ccccc23)CC1` was tested, and the survival was 68% (inactive).
In the case of `Cc1cccc(C)c1NC(=O)CCSCCc1ccccn1`, the survival is reported as 86% (inactive).
For `Cc1ccc(-c2noc(C3CC(=O)N(c4ccc5c(c4)OCCO5)C3)n2)cc1` (stereo not drawn), the survival was 46% (active).
With `Cc1ccc(Cl)cc1-n1nnc(-c2nsc(NC(=O)c3ccccc3Cl)n2)c1C` the survival was 6% (active).
In the case of `O=C(CCN1CCOCC1)N1N=C(c2ccccc2)CC1c1ccco1` (stereo not drawn), the survival is reported as 89% (inactive).
In the case of `COc1ccc(OC)c(NC(=O)Cn2cc(C(=O)c3cccs3)c3ccccc32)c1`, the survival is reported as 50% (inactive).
`CCOc1cccc(C(=O)Nc2nnc(S(=O)(=O)N(C)c3ccc(C)cc3)s2)c1` was tested, and the survival was 75% (inactive).
`COc1ccc(CCNC(=O)CN2C(=O)COc3ccccc32)cc1OC` was tested, and the survival was 126% (inactive).
In the case of `COc1cccc(NC(=O)CC2Nc3cc(C)c(C)cc3NC2=O)c1` (stereo not drawn), the survival is reported as 89% (inactive).
In the case of `Cc1cc(C)c(C#N)c(S(C)(=O)=O)n1`, the survival is reported as 106% (inactive).
In the case of `CCOC(=O)c1cc2c(=O)n3ccccc3nc2n(C(C)C)c1=NC(=O)c1cc2ccccc2o1`, the survival is reported as 25% (active).
With `O=C(CSc1nc(-c2ccccc2)[nH]c1-c1ccccc1)Nc1ccc2c(c1)OCO2` the survival was 67% (inactive).
For `COc1ccccc1NC(=O)c1ccc2c(Cl)c3c(nc2c1)CCCC3`, the survival was 15% (active).
With `COc1cccc(C(=O)c2sc(Nc3ccc(F)c(Cl)c3)nc2N)c1` the survival was 55% (inactive).
With `Cc1cc(C)cc(NC(=O)c2ccc3c(c2)nnn3C2CCCC2)c1` the survival was 128% (inactive).
For `COc1ccc(Cn2ccc3nc(C)c(C(=O)N4CCN(c5ccccc5OC)CC4)cc3c2=O)cc1`, the survival was 102% (inactive).
For `CCOc1ccc(C(=O)O)o1`, the survival was 94% (inactive).
In the case of `CCC(O)c1nc2ccccc2n1CCOc1cc(C)cc(C)c1` (stereo not drawn), the survival is reported as 100% (inactive).
`COc1ccc2[nH]c(C)c(CCNS(=O)(=O)c3cc(F)ccc3OC)c2c1` was tested, and the survival was 57% (inactive).
For `CCOc1ccccc1NC(=O)c1c2c(nc3ccccc13)C(=O)N(C1CCCCC1)C2`, the survival was 55% (inactive).
For `O=C(Cc1ccccc1)Nc1sc2c(c1C(=O)Nc1ccccc1Cl)CCC2`, the survival was 34% (active).
With `CC(C)CC(=O)Nc1nc2c(s1)CC(C(C)(C)C)CC2` (stereo not drawn) the survival was 102% (inactive).
In the case of `COc1ccc2c(=O)c(NC(=O)Nc3ccc(F)cc3F)c[nH]c2c1`, the survival is reported as 92% (inactive).
With `COc1cc(/C=C(\C#N)c2nc3ccc(C)cc3[nH]2)ccc1OCc1ccc(C)cc1` the survival was 59% (inactive).
In the case of `COc1ccc(-c2nc(CSCC(=O)N3CCN(c4ccccc4)CC3)c(C)o2)cc1`, the survival is reported as 60% (inactive).
With `COc1ccc(Cl)cc1NC(=O)NCCn1c(=O)oc2ccc(C)cc21` the survival was 46% (active).
In the case of `Cn1nc(C(=O)N2CCN(c3ccc(Cl)cc3)CC2)c2c1-c1ccccc1S(=O)(=O)C2`, the survival is reported as 51% (inactive).
For `COc1ccc(Cl)cc1NC(=O)c1nc(S(C)(=O)=O)ncc1N(Cc1ccc(C)cc1)Cc1ccco1`, the survival was 103% (inactive).
`Cc1cccc(C(=O)n2nc(-c3cccnc3)nc2NCc2ccc(F)cc2)c1` was tested, and the survival was 54% (inactive).
With `Cc1ccc2c(c1)N(C(=O)N1CCC(C(=O)NC3CCCCCC3)CC1)CCO2` the survival was 82% (inactive).
For `Cc1ccc(-c2nnc(NC(=O)c3ccc4c(c3)OCCO4)o2)c(C)c1`, the survival was 96% (inactive).
With `Cc1ccc(C)c(NC(=O)c2ccc(CN3CC(=O)N4CCCCC4C3=O)cc2)c1` (stereo not drawn) the survival was 54% (inactive).
For `Cc1ccccc1C(=O)NC1CCN(Cc2nnnn2C2CCCC2)CC1`, the survival was 101% (inactive).
With `COc1ccc(CC(=O)Nc2cc(-c3nc4cccnc4s3)ccc2C)cc1` the survival was 41% (active).
With `COc1ccc(NC(=O)CSc2nnc(-c3nonc3NC(C)=O)n2C)cc1Cl` the survival was 55% (inactive).
For `Cc1ccc(NS(=O)(=O)c2ccc3nc(-c4ccccc4)[nH]c3c2)c(Br)c1`, the survival was 79% (inactive).
`COc1ccc(-c2ccc(=O)n(CC(=O)Nc3ccc(N(C)C)cc3)n2)cc1` was tested, and the survival was 90% (inactive).
In the case of `Cc1cccc(OC(=O)c2cc(-c3ccc(Cl)cc3)on2)c1C`, the survival is reported as 106% (inactive).
For `Cc1ccc(-c2cc(C(=O)N(Cc3ccc(C(C)(C)C)cc3)Cc3ccco3)no2)cc1`, the survival was 113% (inactive).
For `COc1ccccc1OC(C)C(=O)N1CCC(c2nc3ccccc3s2)CC1` (stereo not drawn), the survival was 2% (active).
`CCCOc1cccc(NC(=O)c2c(-c3ccccc3Cl)noc2C)c1` was tested, and the survival was 37% (active).
With `N#CC1=C(N)Oc2c(c(=O)oc3ccccc23)C12C(=O)Nc1ccccc12` (stereo not drawn) the survival was 102% (inactive).
With `NC(=O)CC(c1ccccc1)c1ccc2c(c1)OCO2` (stereo not drawn) the survival was 97% (inactive).
In the case of `Nc1ccc(N2CCN(c3ncc(C(F)(F)F)cc3Cl)CC2)c(C(F)(F)F)c1`, the survival is reported as -5% (active).
With `Cc1ccc(Cn2c(=O)n(Cc3ccccc3Cl)c(=O)c3ccccc32)cc1` the survival was 48% (active).
In the case of `COc1ccc(Cl)cc1NC(=O)c1cnc(SC)nc1-c1ccccc1`, the survival is reported as 49% (inactive).
For `COc1cc(C(=O)NCC(c2cccs2)S(=O)(=O)c2ccc(F)cc2)cc(OC)c1OC` (stereo not drawn), the survival was 104% (inactive).
`Cc1ccc(OCc2cc(=O)n3c4c(sc3n2)CCCC4)cc1C` was tested, and the survival was 82% (inactive).
In the case of `Cc1ccc(C(=O)N2CCCCC2)cc1NC(=O)c1nsc2ccccc12`, the survival is reported as -4% (active).
For `O=C(Cn1ncc2c3ccccc3n(Cc3cccc(Cl)c3)c2c1=O)Nc1ccc(F)cc1F`, the survival was 103% (inactive).
In the case of `Cc1cc(C)c2c(=O)c3c(oc2c1)C(=O)N(Cc1ccco1)C3c1ccccc1F` (stereo not drawn), the survival is reported as 106% (inactive).
For `Fc1ccccc1-n1ncc2c1ncn1nc(Cc3ccccc3)nc21`, the survival was 74% (inactive).
`COC(=O)c1sc2cccc(F)c2c1S(=O)(=O)NCc1ccc(F)cc1` was tested, and the survival was 103% (inactive).
`O=C(CN1C=NS(=O)(=O)c2ccccc21)Nc1ccc(F)cc1` was tested, and the survival was 87% (inactive).
With `COc1ccc(-c2nc3nc(C)cc(Nc4ccc(C(C)=O)cc4)n3n2)cc1` the survival was 54% (inactive).
`COc1ccc(C)cc1Nc1nc2ccccc2c2nnc(C)n12` was tested, and the survival was 135% (inactive).
`CCN(C(=O)CSc1nc2ncccc2[nH]1)c1ccc(C(C)C)cc1` was tested, and the survival was 43% (active).
In the case of `N#Cc1ccc(C(=O)NCc2ccc3c(c2)CCN3C(=O)c2ccc(F)cc2)cc1`, the survival is reported as 83% (inactive).
For `O=C(NCCc1csc2nc(-c3ccc(F)cc3)nn12)c1cccc(C(F)(F)F)c1`, the survival was 78% (inactive).
In the case of `Cc1ccc(C)c(NC(=O)c2cc(S(=O)(=O)NCc3ccccc3)ccc2F)c1`, the survival is reported as 71% (inactive).
With `CC(=O)Nc1ccc(NC(=O)c2ccc3c(c2)CCN3S(=O)(=O)c2ccc(C)cc2)cc1` the survival was 62% (inactive).
`CCn1c(SCc2ccccc2Cl)nc(=O)c2c(C(=O)OC)cc(C3CC3)nc21` was tested, and the survival was 77% (inactive).
In the case of `C=CCN(CC=C)C(=O)COc1ccc(Cl)cc1Cl`, the survival is reported as 73% (inactive).
With `CCc1cc(=O)oc2cc(C)c3c(-c4ccc(F)cc4)coc3c12` the survival was 33% (active).
For `CC1Cc2ccccc2N1C(=O)CSc1nnc(-c2ccccc2Cl)o1` (stereo not drawn), the survival was 49% (active).
For `COc1ccc(-c2nc(C)c(CCNC(=O)c3c(F)cccc3F)s2)cc1`, the survival was 84% (inactive).
For `Cc1cc(C)cc(Nc2ncnc3sc4c(c23)CCCC4)c1`, the survival was 0% (active).
